{
  "source": "PubChem BioAssay AID639",
  "about": "(Emory University Molecular Libraries Screening Center, 2007)",
  "note": "In all, about 86,000 compounds went through this assay and about 1,200 (1.4%) were called active. The sample holds actives, similar compounds and a random draw of the others, so the mix is not that of the screen. A number with no mark means an inactive call. Cut-off read from the data, not from the text of the source: active = activity above about 200%; inactive = the rest.",
  "data": [
    {"biological_target": "Estrogen receptor (Homo sapiens) (UniProt P03372)", "sequence (P03372 whole entry, looked up, the tested form may be a part)": "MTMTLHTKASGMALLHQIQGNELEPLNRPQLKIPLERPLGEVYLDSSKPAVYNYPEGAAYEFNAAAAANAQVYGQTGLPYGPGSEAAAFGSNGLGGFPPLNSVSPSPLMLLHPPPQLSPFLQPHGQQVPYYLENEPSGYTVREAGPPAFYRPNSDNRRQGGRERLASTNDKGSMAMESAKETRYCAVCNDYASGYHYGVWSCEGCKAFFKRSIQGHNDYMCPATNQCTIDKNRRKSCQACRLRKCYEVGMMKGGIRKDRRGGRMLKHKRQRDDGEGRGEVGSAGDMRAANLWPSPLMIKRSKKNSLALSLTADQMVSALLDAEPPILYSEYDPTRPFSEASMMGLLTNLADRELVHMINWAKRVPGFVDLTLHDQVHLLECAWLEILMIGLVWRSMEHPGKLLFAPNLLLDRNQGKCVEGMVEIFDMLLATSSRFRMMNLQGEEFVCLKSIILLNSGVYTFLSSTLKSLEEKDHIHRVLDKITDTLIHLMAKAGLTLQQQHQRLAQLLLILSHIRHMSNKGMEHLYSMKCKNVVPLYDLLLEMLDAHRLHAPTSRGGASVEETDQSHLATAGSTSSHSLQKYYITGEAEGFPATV", "assay": "ERα coactivator recruitment potentiators – biochemical, TR-FRET, ERα LBD, low estradiol, primary screen (AID 639);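 note: binding measured in presence of low estradiol as agonist stimulus; 0% = peptide alone without receptor and 100% = receptor with peptide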", "conditions": "TR-FRET ERalpha-LBD/SRC-Cy5 coactivator binding, 2 h; at 25.6 µM; active compounds read high; 100 = basal binding, no effect", "values": [
      {"smiles": "CCN1C(=O)/C(=C\\N2CCN(c3ccccc3)CC2)SC1=S", "coactivator binding (% of control)": "289% (active)"},
      {"smiles": "CC(C)C(c1nnnn1CCc1ccccc1)N1CCN(C(=O)c2ccco2)CC1", "note": "(stereo not drawn)", "coactivator binding (% of control)": "118%"},
      {"smiles": "CCOc1ccc(CC(=O)Nc2ccc(S(=O)(=O)Nc3cc(C)on3)cc2)cc1OCC", "coactivator binding (% of control)": "311% [fluorescence artefact?] (active)"},
      {"smiles": "CCN(CC)C(=O)CSc1nnc(CNc2ccc(F)cc2)n1Cc1ccco1", "coactivator binding (% of control)": "86.8%"},
      {"smiles": "CCn1c(CNC(=O)c2ccccc2)nnc1SCC(=O)N1CCN(c2ccccc2)CC1", "coactivator binding (% of control)": "106%"},
      {"smiles": "COC(=O)CSc1nc(C)c2ccc(OC)cc2n1", "coactivator binding (% of control)": "100%"},
      {"smiles": "CCOc1ccc(NC(=O)CN(C)CC(=O)Nc2cccc(Cl)c2C)cc1OCC", "coactivator binding (% of control)": "105%"},
      {"smiles": "O=C(NCc1ccco1)c1cc(-c2cccnc2)nc2ccc(Cl)cc12", "coactivator binding (% of control)": "128%"},
      {"smiles": "CCOC(=O)c1nnn(-c2nonc2-n2cccc2)c1CN1CCC(C(=O)OCC)CC1", "coactivator binding (% of control)": "114%"},
      {"smiles": "CCN(CC)C(=O)CSc1nnc(-c2cccc(OC)c2)o1", "coactivator binding (% of control)": "105%"},
      {"smiles": "CCOc1ccc(C(=O)NCCCN2CCCC2=O)cc1", "coactivator binding (% of control)": "96%"},
      {"smiles": "Cc1ccc(NC(=O)CSc2nnc(-c3cnccn3)n2Cc2ccco2)cc1C", "coactivator binding (% of control)": "335% (active)"},
      {"smiles": "Cc1nc(N2CCN(c3ncccn3)CC2)c2oc3ccccc3c2n1", "coactivator binding (% of control)": "207% [fluorescence artefact?] (active)"},
      {"smiles": "O=C(NCCCN1CCCCCC1)c1ccc(N2CCCC2=O)cc1", "coactivator binding (% of control)": "588% [fluorescence artefact?] (active)"},
      {"smiles": "COc1ccc(C(C)=O)cc1CN1C(=O)NC2(CCCCC2C)C1=O", "note": "(stereo not drawn)", "coactivator binding (% of control)": "128%"},
      {"smiles": "O=C(CSc1nnc(-c2cnccn2)n1Cc1ccco1)c1ccc(Cl)c(Cl)c1", "coactivator binding (% of control)": "137%"},
      {"smiles": "Cc1cccc(-n2ncc3c(N4CCc5ccccc54)ncnc32)c1", "coactivator binding (% of control)": "137%"},
      {"smiles": "CC(C)N1C(=S)SC(C)(C)C1n1oc(=O)n(-c2ccc(Cl)c(Cl)c2)c1=O", "note": "(stereo not drawn)", "coactivator binding (% of control)": "113%"},
      {"smiles": "Cn1c(C(=O)NCCCN2CCN(c3cccc(Cl)c3)CC2)cc2c(=O)n(C)c3ccccc3c21", "coactivator binding (% of control)": "132%"},
      {"smiles": "COc1ccc(CC(=O)Nc2ccc(-c3nnc(-c4ccccc4)o3)cc2)cc1", "coactivator binding (% of control)": "184%"},
      {"smiles": "CS(=O)(=O)N(CC(=O)N1CCN(c2cccc(Cl)c2)CC1)c1ccccc1", "coactivator binding (% of control)": "118%"},
      {"smiles": "COCCn1c(=S)[nH]c2cc(C(=O)NCCc3ccc(OC)c(OC)c3)ccc2c1=O", "coactivator binding (% of control)": "179%"},
      {"smiles": "CCOc1cccc(NC(=O)CC#N)c1", "coactivator binding (% of control)": "101%"},
      {"smiles": "CCOc1ccccc1NC(=O)C1CCCN(C(=O)Nc2ccccc2)C1", "note": "(stereo not drawn)", "coactivator binding (% of control)": "92.4%"},
      {"smiles": "CC1CCN(C(=O)c2cc3nc(C4CC4)cc(C(F)(F)F)n3n2)CC1", "coactivator binding (% of control)": "93.5%"},
      {"smiles": "Cc1nc(SCC(=O)Nc2cc(C)on2)c2c(C)c(C)sc2n1", "coactivator binding (% of control)": "565% [fluorescence artefact?] (active)"},
      {"smiles": "CCOC(=O)Cc1csc(NC(=O)CSc2nnc(-c3cccnc3)n2Cc2ccco2)n1", "coactivator binding (% of control)": "114%"},
      {"smiles": "CC(NC(=O)C1CCC(CNc2c(N3CCOCC3)c(=O)c2=O)CC1)c1ccccc1", "note": "(stereo not drawn)", "coactivator binding (% of control)": "98.1%"},
      {"smiles": "O=S(=O)(NCCNS(=O)(=O)c1ccccc1)c1ccccc1", "coactivator binding (% of control)": "108%"},
      {"smiles": "Cc1cccc(C)c1NC(=O)CSc1nnc(-c2ccccc2)n1Cc1ccc2c(c1)OCO2", "coactivator binding (% of control)": "98.5%"},
      {"smiles": "Cc1ccc(OCC(=O)Nc2ccc(-c3nc4ncccc4o3)cc2)cc1", "coactivator binding (% of control)": "315% [fluorescence artefact?] (active)"},
      {"smiles": "CCOCc1nnc(NC(=O)CSc2ccc(C)cc2)s1", "coactivator binding (% of control)": "102%"},
      {"smiles": "CCCc1nc(NCc2ccc3c(c2)OCO3)c2nnn(Cc3ccccc3Cl)c2n1", "coactivator binding (% of control)": "118%"},
      {"smiles": "Cc1ccc(OCC(=O)Nc2ccc(-c3nnc(-c4ccco4)o3)cc2)cc1", "coactivator binding (% of control)": "172%"},
      {"smiles": "COc1ccc(C2(CNC(=O)C(c3ccccc3)c3ccccc3)CCOCC2)cc1OC", "coactivator binding (% of control)": "103%"},
      {"smiles": "COc1ccc(-c2nn3c(-c4ccccc4)nnc3s2)cc1OC", "coactivator binding (% of control)": "123%"},
      {"smiles": "Cc1ccc(C)c(NC2=NCC(=O)N2c2ccc3c(c2)OCCO3)c1", "coactivator binding (% of control)": "103%"},
      {"smiles": "CCCCCCC12CCC(C(=O)O)(CC1)CC2", "coactivator binding (% of control)": "104%"},
      {"smiles": "CC(Oc1ccc(Cl)cc1)C(=O)OCC(=O)Nc1ncc(Cl)cc1Cl", "note": "(stereo not drawn)", "coactivator binding (% of control)": "103%"},
      {"smiles": "Cc1nc(N2CCOCC2)nc2c1CCCC2", "coactivator binding (% of control)": "111%"},
      {"smiles": "O=S(=O)(NCCc1ccccc1)c1ccccc1", "coactivator binding (% of control)": "245% [fluorescence artefact?] (active)"},
      {"smiles": "Cc1cc(C)n(-c2nc(SCC(=O)N3CCCC3)c3c4c(sc3n2)CCCC4)n1", "coactivator binding (% of control)": "93.8%"},
      {"smiles": "CC(=NCc1ccco1)c1c(C(F)(F)F)[nH]n(-c2nc3ccccc3s2)c1=O", "coactivator binding (% of control)": "109%"},
      {"smiles": "CCc1ccc(CNC(=O)C2CC(=O)N(CCc3ccc(C)cc3)C2)cc1", "note": "(stereo not drawn)", "coactivator binding (% of control)": "115%"},
      {"smiles": "COCCNC(=O)COc1ccccc1C", "coactivator binding (% of control)": "118%"},
      {"smiles": "CCn1c(SCC(=O)Nc2cccc(F)c2)nnc1-c1cc2cc(Br)ccc2o1", "coactivator binding (% of control)": "476% (active)"},
      {"smiles": "Fc1ccc(-n2c(Cc3ccccc3)nnc2SCc2nc(-c3ccc(Cl)cc3)no2)cc1", "coactivator binding (% of control)": "95.3%"},
      {"smiles": "CCn1c(=O)cc(OCC(=O)NCCCN2CCN(c3cccc(Cl)c3)CC2)c2ccccc21", "coactivator binding (% of control)": "107%"},
      {"smiles": "CCN(CC)C(=O)CSc1ncnc2c1cnn2-c1ccccc1", "coactivator binding (% of control)": "117%"},
      {"smiles": "COc1ccc(S(=O)(=O)N2CCOCC2)cc1C(=O)Nc1nc2ccccc2s1", "coactivator binding (% of control)": "206% [fluorescence artefact?] (active)"},
      {"smiles": "COc1ccc(C(=O)Nc2nc(-c3ccc(S(=O)(=O)N4CCOCC4)cc3)cs2)cc1", "coactivator binding (% of control)": "492% [fluorescence artefact?] (active)"},
      {"smiles": "COc1ccc(N2CCN(C(=O)CCc3nc(-c4ccc(C)cc4)no3)CC2)cc1", "coactivator binding (% of control)": "106%"},
      {"smiles": "CCSc1nnc(NC(=O)c2ccc(C)cc2)s1", "coactivator binding (% of control)": "95.5%"}
    ]}
  ]
}
